Test results: PubChem BioAssay AID1851 (National Center for Advancing Translational Sciences (NCATS), 2009)
The campaign covered roughly 16,000 compounds. About 5,100 (32%) were called active. Not shown: some 25% with an inconclusive outcome. The list shows a part of the results. A number with no mark means an inactive call. Calls come from the whole dose curve; as a rule, active = well fitted curve in the direction sought with a large enough effect; inconclusive = small, poorly fitted or top-dose-only effect, or effect the other way; inactive = no such curve, though single readings can be large or run the other way.
% is set by controls: 0 for no effect and ±100 for the full control effect.

What follows are compounds tested against Cytochrome P450 3A4 (Homo sapiens) (UniProt P08684) (assay: Cytochrome panel assay with activity outcomes). Conditions: recombinant CYP, pro-luciferin dealkylation, luminescence, p450-cyp3a4; series mostly up to 57.1 µM.
Sequence of Cytochrome P450 3A4 (Homo sapiens) (P08684 whole entry, looked up): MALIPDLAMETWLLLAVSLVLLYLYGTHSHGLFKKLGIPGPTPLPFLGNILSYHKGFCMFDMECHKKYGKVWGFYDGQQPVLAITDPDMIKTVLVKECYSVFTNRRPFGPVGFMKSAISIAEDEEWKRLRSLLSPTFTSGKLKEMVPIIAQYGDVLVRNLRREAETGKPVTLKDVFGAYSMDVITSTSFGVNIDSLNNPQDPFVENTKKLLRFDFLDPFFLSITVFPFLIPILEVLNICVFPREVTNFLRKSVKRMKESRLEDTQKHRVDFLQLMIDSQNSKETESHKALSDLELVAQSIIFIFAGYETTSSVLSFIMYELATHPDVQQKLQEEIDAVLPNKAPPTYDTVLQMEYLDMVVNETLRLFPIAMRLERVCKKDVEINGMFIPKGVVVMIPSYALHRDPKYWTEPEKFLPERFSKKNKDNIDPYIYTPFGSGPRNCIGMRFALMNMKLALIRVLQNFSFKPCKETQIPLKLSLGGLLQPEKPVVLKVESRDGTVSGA
In the case of `COc1ccc(CCNC(=O)C2CCN(S(=O)(=O)c3cccc4nsnc34)CC2)cc1OC`, the AC50 is reported as 3.98 µM (active). For `Cc1ccc(Cl)cc1-n1c(=O)cc(N2CC(C)OC(C)C2)[nH]c1=O` (stereo unspecified), the AC50 was “inactive”. For `O=C(Nc1cc2c(oc1=O)CCCC2=O)c1ccc(Cl)cc1`, the AC50 was “inactive”. With `Cc1ccc(C)c(NC(=O)C2C3CCCC2C3c2ccccc2)c1` (stereo unspecified) the AC50 was “inactive”. `CCOC(=O)c1ccccc1OCc1cc(/C=N/n2cnnc2)ccc1OC` was tested, and the AC50 was “inactive”. For `CCOc1ccccc1Oc1coc2cc(OC)ccc2c1=O`, the AC50 was “inactive”. For `O=C(NCc1ccccc1)c1ccc(S(=O)(=O)N2CCCc3ccccc32)cc1`, the AC50 was 10 µM (active). `COC(=O)Cn1nc(-c2ccccc2)n(-c2ccccc2)c1=S` was tested, and the AC50 was “inactive”. `CCn1c(SCC(=O)Nc2ccc3c(c2)OCCO3)nc2c(c1=O)SC(C)C2` (stereo unspecified) was tested, and the AC50 was 10 µM (active). In the case of `Cc1ccc(SCC(=O)Nc2cccc(NC(=O)c3ccco3)c2)cc1`, the AC50 is reported as 22.4 µM (active). With `O=C(Nc1cccc(F)c1)N1CCCC2(CCN(C(=O)c3ccncc3)CC2)C1` the AC50 was 6.31 µM (active). In the case of `CCc1c(C)nc2ccc(Br)cc2c1Cl`, the AC50 is reported as “inactive”. With `O=C1C(Cc2ccccc2)SC(=Nc2ccccc2)N1c1ccccc1` (stereo unspecified) the AC50 was 3.98 µM (active). For `Cc1ccc(-n2nc3c(c2NC(=O)c2cccs2)CSC3)cc1`, the AC50 was 12.6 µM (active). For `CCC(=O)c1ccc2c(c1)N(CCCN(C)C)c1ccccc1S2`, the AC50 was “inactive”. `c1ccc2c(Nc3ccncc3)nc(-c3ccoc3)nc2c1` was tested, and the AC50 was 1.26 µM (active). With `OCCCNc1ncnc2[nH]ncc12` the activity, negative = inhibition was -20.7% [at 11.4 µM]. With `O=C(CSc1nc2ccccc2o1)Nc1ccccc1N1CCCCCC1` the AC50 was 3.98 µM (active). In the case of `COc1ccc(C(=O)Nc2nc3c(s2)Cc2cc(OC)ccc2-3)cc1`, the AC50 is reported as 11.2 µM (active). `O=C(O)c1cccc(N2CCCC2=O)c1` was tested, and the AC50 was 8.91 µM (active). `CC(=O)OC[C@H]1O[C@@H](ON=C(C)C)[C@H](OC(C)=O)[C@@H](OC(C)=O)[C@H]1OC(C)=O` was tested, and the activity, negative = inhibition was -17.9% [at 11.4 µM]. With `C=CCn1c(SC(C)C(=O)NCc2ccc3c(c2)OCO3)nc2scc(-c3ccccc3)c2c1=O` (stereo unspecified) the AC50 was 0.562 µM (active). In the case of `CCN(CC)CCOc1ccc(/C(=C(\Cl)c2ccccc2)c2ccccc2)cc1`, the AC50 is reported as “inactive”. `CCN(CC)c1ccc(NC(=O)c2cnn(CC)c2)cc1` was tested, and the AC50 was “inactive”. With `Cc1cccc(C(=O)NC2CCN(C(=O)N3CCOCC3)CC2)c1` the AC50 was “inactive”. In the case of `CCn1c(=O)[nH]c2ccccc21`, the AC50 is reported as “inactive”. In the case of `Cc1noc(C)c1C(=O)N1CCC[C@@]2(CCN(c3ncccn3)C2)C1`, the AC50 is reported as “inactive”. `O=C1c2ccccc2-c2n[nH]c3cccc1c23` was tested, and the AC50 was 3.98 µM (active). For `NC1(C(=O)O)C[C@@H](C(=O)O)[C@H](C(=O)O)C1`, the AC50 was “inactive”. `Cn1cc(-c2nc3cnc(N4CCNCC4)nc3n(Cc3ccc(F)cc3)c2=O)c2ccccc21` was tested, and the AC50 was 12.6 µM (active). In the case of `COC(=O)c1sccc1NC(=O)CSc1ccccc1NS(=O)(=O)c1ccc(Cl)cc1`, the AC50 is reported as 3.55 µM (active). `Nc1nc(N)c2[nH]cnc2n1` (tested in a mixture with another compound) showed an activity, negative = inhibition of -3.42% [at 11.4 µM]. In the case of `Cc1ccc(C(=O)Nc2ccccc2Oc2ccccc2)cc1[N+](=O)[O-]`, the AC50 is reported as “inactive”. With `CN1c2ccccc2Oc2c(c(=O)n(C)c(=O)n2C)C1c1cccc([N+](=O)[O-])c1` (stereo unspecified) the AC50 was 15.8 µM (active). `NS(=O)(=O)c1ccc(CCNC(=O)C2CCCN2C(=O)OCc2ccccc2)cc1` (stereo unspecified) was tested, and the AC50 was 12.6 µM (active). `Cn1c(-c2ccc(Br)cc2)cnc1NCc1cccnc1` was tested, and the AC50 was 3.98 µM (active). `CCN(Cc1cc(Cl)cc(C)c1O)Cc1c(O)ccc2ccccc12` was tested, and the activity, negative = inhibition was -15.9% [at 11.4 µM]. In the case of `O=C(NCC1CCCO1)c1ccc(CS(=O)(=O)Cc2ccc(F)cc2)o1` (stereo unspecified), the AC50 is reported as “inactive”. With `CCCC(=O)Nc1ccc2nc(SCC(=O)Nc3ccc(N4CCOCC4)c(Cl)c3)sc2c1` the AC50 was 1.41 µM (active). For `CN(C)S(=O)(=O)Oc1ccccc1C(=O)Nc1cccc(C(F)(F)F)c1`, the AC50 was 11.2 µM (active). For `COC(=O)N1CC(=O)N(OC)C1c1ccc(Cl)cc1Cl` (stereo unspecified), the AC50 was “inactive”. `CC(C)OC(=O)CC12CN(C)CC(CC(=O)OC(C)C)(CN(C)C1)C2=O` gave an activity, negative = inhibition of 15.3% [at 2.29 µM]. `Cc1cccc(N(CC(=O)NC2CCCC2)C(=O)c2cc3cc4cccc(C)c4nc3s2)c1C` was tested, and the AC50 was 4.47 µM (active). `CCN1C(=O)[C@H]2[C@H]3[C@H](O)[C@H](O)C/C(=N/O[C@@H]4O[C@H](COC(C)=O)[C@@H](OC(C)=O)[C@H](OC(C)=O)[C@H]4OC(C)=O)[C@@H]3CC[C@@H]2C1=O` was tested, and the activity, negative = inhibition was -5.68% [at 11.4 µM]. With `Cc1ccc(OCCOCCn2ccnc2)c(Br)c1` the AC50 was 0.562 µM (active). For `CN(C)CCCN1c2ccccc2Sc2cnccc21`, the AC50 was 1.58 µM (active). For `FC(F)(F)c1ccccc1-c1ccc2ncnc(NC3CCNCC3)c2c1`, the AC50 was “inactive”. Work on `Cc1nc(SCC(=O)Nc2c(C)n(C)n(-c3ccccc3)c2=O)nc(C)c1C` yielded an activity, negative = inhibition of -4.78% [at 11.4 µM]. For `Cc1ccc(OCC(=O)N/N=C\c2c(C)n(C)c3ccccc23)c([N+](=O)[O-])c1`, the AC50 was 7.08 µM (active). `Cc1ccccc1-c1ccc2ncnc(N3CCN(C)CC3)c2c1` was tested, and the AC50 was 3.98 µM (active). For `Cc1ccc(-c2cc(-c3nnc(SCC(=O)NC(C)C(C)C)n3N)c3ccccc3n2)cc1` (stereo unspecified), the AC50 was 14.1 µM (active). With `CCOC(=O)c1sc(NC(=O)CSc2nc(C)cc(C)n2)c(C#N)c1C` the AC50 was 10 µM (active). With `Cc1ccccc1CSc1nsc(N)n1` the AC50 was 25.1 µM (active). `COC(=O)c1ccc(NC(=O)c2ccccc2)o1` was tested, and the activity, negative = inhibition was -12.8% [at 2.29 µM]. For `COc1cccc(-c2cc(NCCc3c[nH]c4ccc(OC)cc34)ncn2)c1`, the AC50 was 7.94 µM (active). With `COc1ccccc1CCn1c(=O)c(-c2cccc(Cl)c2)nc2cncnc21` the AC50 was 6.31 µM (active). With `COc1ccc(S(=O)(=O)N(CCc2ccccc2)CC(=O)N2CCOCC2)cc1` the AC50 was 7.08 µM (active). In the case of `Cc1nc(Cl)c(C#N)cc1-c1ccccc1`, the AC50 is reported as “inactive”. In the case of `Cc1noc(C)c1C(=O)N1CCC2(CC1)CN(c1ccccc1)C2`, the AC50 is reported as “inactive”. `COc1ccccc1CCn1c(=O)c(-c2ccccc2)nc2cncnc21` was tested, and the AC50 was 3.98 µM (active). In the case of `COc1ccccc1NC(=O)CN1CCN(CC(=O)Nc2ccc(OCc3ccccc3)cc2)CC1`, the AC50 is reported as “inactive”. For `CC(=O)NC(Cc1ccc(F)cc1)C(=O)O` (stereo unspecified), the AC50 was “inactive”. In the case of `CN(C)c1ccc(N=Cc2nc(-c3ccccc3)oc2O)cc1`, the AC50 is reported as 14.1 µM (active). In the case of `O=C(OCc1cccc(F)c1)c1ccc2c(c1)-c1ccccc1C2=O`, the AC50 is reported as “inactive”. `Cc1cccc(NC(=S)NC(=O)c2cc(-c3ccccc3)nc3ccccc23)c1` showed an activity, negative = inhibition of -27.7% [at 11.4 µM]. `COc1cc(C(=O)NC(=S)Nc2ccc(Cl)c(C(=O)O)c2)cc(OC)c1OC` was tested, and the activity, negative = inhibition was -9.66% [at 11.4 µM]. With `O=C(CSCc1cccc(Cl)c1)N/N=C/c1ccc(OCC(=O)N2CCCCC2)cc1` the AC50 was 14.1 µM (active). With `COc1ccc(C(=O)N2CCCCC2)cc1S(=O)(=O)Nc1ccccc1` the AC50 was 12.6 µM (active). `CCOCCCN1C(=O)CN(C2CCCCC2)C(=O)C1c1ccc(OCC)c(OC)c1` (stereo unspecified) was tested, and the AC50 was 12.6 µM (active). With `Cc1nc2c(n1C1CCCCC1)C(=O)c1ccccc1C2=O` the AC50 was 14.1 µM (active). With `CC(C)c1ccc(C2C(C#N)=C(N)N3C(=C2C#N)Sc2ccccc23)cc1` (stereo unspecified) the AC50 was “inactive”. In the case of `Cc1ccc(S(=O)(=O)CC#CCOC(=O)c2ccc([N+](=O)[O-])cc2)cc1`, the AC50 is reported as 15.8 µM (active). With `COC(=O)[C@@]1(Cc2ccccc2)[C@H]2c3cc(C(=O)N4CCCC4)n(CCc4ccccn4)c3C[C@H]2CN1C(=O)c1ccccc1` the AC50 was 2 µM (active). `Cc1cccc(NC(=O)c2ccc([N+](=O)[O-])o2)n1` was tested, and the AC50 was “inactive”. In the case of `CN(C)Cc1ccc(O)c(CN(C)C)n1`, the activity, negative = inhibition is reported as -18.2% [at 11.4 µM]. With `Cc1noc(C)c1-c1ccc2ncnc(NCc3ccccc3)c2c1` the AC50 was 10 µM (active). `C[C@H]1C=C2C=C[C@H](C)[C@H](CC[C@@H]3C[C@@H](O)CC(=O)O3)[C@H]2[C@@H](OC(=O)[C@@H](C)CCO)C1` was tested, and the AC50 was 12.6 µM (active). For `COc1cccc(Nc2ncc3nc(-c4ccc(F)cc4)c(=O)n(CCC#N)c3n2)c1`, the AC50 was 3.16 µM (active). For `Cn1cccc1C(=O)N1CCC2(CC1)CCN(c1ccccn1)CC2`, the AC50 was “inactive”. In the case of `Cc1ccc(-n2[nH]c(C)c(C=Nc3ccc4[nH]c(=O)[nH]c4c3)c2=O)cc1C`, the AC50 is reported as 14.1 µM (active). `O=C1NC(c2ccccc2)=NC1(NS(=O)(=O)c1ccccc1)C(F)(F)F` (stereo unspecified) was tested, and the AC50 was “inactive”. `Cc1nn(Cc2ccc(Cl)cc2Cl)c(C)c1NC(=O)c1sc2ccccc2c1Cl` was tested, and the AC50 was 7.08 µM (active). For `Cc1ccccc1CS(=O)(=O)Cc1ccc(C(=O)NCc2cccnc2)o1`, the AC50 was 0.891 µM (active). `CCN(CC)c1nc(Nc2ccccc2)nc(Oc2ccc(C(=O)OC)cc2)n1` was tested, and the AC50 was “inactive”. With `O=C(O)CSc1ncnc2sc3c(c12)CCC3` the AC50 was “inactive”. With `CN(C)CCNc1ncnc2c1sc1nc(N3CCOCC3)c3c(c12)CC(C)(C)SC3` the AC50 was “inactive”. With `CCC(C)C(NC(=O)OCc1ccccc1)C(=O)OCN1C(=O)c2ccccc2C1=O` (stereo unspecified) the AC50 was 7.08 µM (active). `CCc1c2c(nc3c(C(C)C)cccc13)-c1cccc(=O)n1C2` was tested, and the AC50 was 15.8 µM (active). `O=C(Oc1c(Br)cc(C(=S)N2CCOCC2)cc1Br)c1ccc(Cl)cc1` was tested, and the activity, negative = inhibition was -1.32% [at 2.29 µM]. In the case of `CCOC(=O)c1[nH]c(C(=O)O)c(CCN(CC)CC)c1C`, the AC50 is reported as “inactive”. For `Cc1ccc(NC(=O)c2ccccc2C(=O)O)cc1C`, the activity, negative = inhibition was -9.2% [at 11.4 µM].
